FadD28 FP inh: M. tuberculosis FadD28 bisubstrate binding inhibition; FadD28 bisubstrate probe binding, fluorescence polarization; inhibition, % at 12.5 µM; 360,000 tested, 0.22% active; in the data active means inhibition above about 8.5%, passing the limit was not always enough
BioA inh-1: inhibitors of Mycobacterium tuberculosis BioA enzyme | purified M. tuberculosis BioA enzyme, plate reader | inhibition, % at 9.99 µM | 360,000 tested, 0.096% active; in the data active means inhibition above about 40%
Mtb hypoxia rep: reduces hypoxia-regulated biosensor signal in M. tuberculosis | 300,000 tested, 0.1% active | M. tuberculosis hypoxia-regulated fluorescent reporter, fluorescence | fluorescence inhibition, % (no concentration beside the values) | AID 1159583; in the data active means fluorescence inhibition mostly above about 23%, no sharp cut-off; inactive means mostly below about 17%
TcdB inh: blocks C. difficile toxin B glycohydrolase activity; P18177; TcdB glycohydrolase enzymatic assay, plate reader; inhibition, % at 9.99 µM; 350,000 tested, 0.24% active; in the data active means inhibition above about 10%
PrP 5UTR inh: suppresses PrP 5' UTR mRNA reporter expression | AID 488862 | cell-based PrP 5' UTR mRNA reporter, plate reader | inhibition, % (no concentration beside the values) | 340,000 tested, 0.35% active; in the data active means inhibition above about 52%
PriA SSB inh: K. pneumoniae PriA-SSBct interaction inhibition; AlphaScreen SSBct-PriA binding, biotinylated peptide; inhibition, % at 33 µM; 430,000 tested, 0.6% active; in the data active means inhibition mostly above about 37%, no sharp cut-off; inactive means mostly below about 20%
PrP 5UTR single: prion 5' UTR mRNA inhibition, cherry-pick retest | cell-based prion protein 5' UTR reporter, plate reader | shares compounds with PrP 5UTR inh | 1,100 tested, 48% active | inhibition, % at 2.5 µM; in the data active means inhibition above about 54%
BioA inh-2: Mtb BioA enzyme inhibition; shares compounds with BioA inh-1; purified BioA enzyme, plate reader, dose response; max activity, %; 310 tested, under 10 active;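 further: top concentration of the dilution series was 10 µM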
HepG2 tox 2: cytotoxicity in HepG2 cells | AID 651898 | max activity, % | shares compounds with BioA inh-1 | 310 tested, under 10 active | plate reader
NIH3T3 tox 5: NIH3T3 viability loss; activity change, negative = cytotoxicity, % at 26 µM; 310 tested, under 10 active; NIH3T3 cytotoxicity, plate reader; shares compounds with BioA inh-1
A number is an active result; – = inactive; ? = inconclusive; · = no result shown. Shown are actives, neighbours in structure and some others; about 1% of the full set was active somewhere. Unless noted, how the calls were made is not given here.

SMILES	FadD28 FP inh	BioA inh-1	Mtb hypoxia rep	TcdB inh	PrP 5UTR inh	PriA SSB inh	BioA inh-2	HepG2 tox 2	NIH3T3 tox 5	others
CCOCCCNC(=O)CSc1nc2nc(C)c(Cc3ccccc3)c(C)n2n1	–	76	–	–	–	–	–	–	–
O=C(NN=Cc1ccc(O)cc1)c1[nH]c2ccc(Br)cc2c1-c1ccccc1	·	·	–	·	·	–	·	·	·
C/C=C/c1ccc2c(c1)O[C@@H](CN(C)C(=O)Nc1ccccc1)[C@H](C)CN([C@H](C)CO)S2(=O)=O	·	42	·	–	·	·	–	–	–
CN1c2ccc(-c3cccc(C#N)c3)cc2[C@H]2[C@H](CCN2C(=O)CC2CC2)[C@H]1CO	·	65	·	·	·	·	–	–	–
CCc1cc(=O)[nH]c(SCCc2ccccc2)n1	–	–	–	·	–	–	·	·	·
Cc1ccc(-c2nc(C#N)c(N3CCCC3)o2)cc1	·	·	·	·	·	–	·	·	·
COc1ccc(C(Nc2ccccn2)c2oc(CO)cc(=O)c2O)cc1 (stereo unspecified)	–	·	–	–	62	–	·	·	·	PrP 5UTR single=–
CN1c2ccc(-c3cccc(F)c3)cc2[C@H]2[C@H](CCN2C(=O)c2ccncc2)[C@H]1CO	·	95	·	·	·	·	–	–	–
Clc1ccc(CSc2cccc3cccnc23)cc1Cl	·	·	·	·	·	–	·	·	·
CCN(CC)CCNC(=O)c1cn(CC)c2ccc(S(=O)(=O)N3CCc4ccccc4C3)cc2c1=O	–	59	–	–	–	–	–	–	–
COC1CC(C)C(OC)c2cc(O)cc(c2O)NC(=O)C(C)=CC=CC(C)C(OC(N)=O)C(C)=CC(C)C1OC (stereo unspecified)	–	·	·	–	–	–	·	·	·
CCCC(NC(=O)C(C)N1CCN(S(=O)(=O)c2ccccc2)CC1)c1ccccc1 (stereo unspecified)	–	–	–	–	–	–	·	·	·
COc1cccc(CN2CC=C(c3ccc(F)cc3)CC2)c1	–	–	–	–	–	–	·	·	·
O=C(c1ccccc1F)N1CC[C@@H]2[C@H](CO)Nc3ccc(Br)cc3[C@@H]21	·	83	·	–	·	·	–	–	–
COc1ccc(C2c3c(oc4ccc(Cl)cc4c3=O)C(=O)N2CCN2CCOCC2)cc1 (stereo unspecified)	–	72	–	–	–	–	–	–	–
C[C@@H]1CN([C@H](C)CO)C(=O)c2cc(C#Cc3cccnc3)cnc2O[C@H]1CN(C)S(C)(=O)=O	·	84	·	–	·	·	–	–	–
O=C(NCCCn1ccnc1)C(=O)NC1CCCCC1	–	·	·	–	–	–	·	·	·
COc1cc2c(cc1NC(=O)c1cccnc1)CCCC2	–	56	·	·	–	–	–	–	–
CNC(=S)N=C(Nc1ccc(C)cc1)c1ccccc1	·	·	–	·	·	–	·	·	·
Nc1cc(C(=O)O)ccc1Nc1ccccc1	–	75	–	·	–	–	–	–	–
CC(C)C[C@@H]1CN=C(N)N1C[C@@H]1CCCN1C[C@H](C)N1C[C@@H](Cc2ccccc2)N(CCc2ccc(Cl)c(Cl)c2)C1=N	–	–	·	·	–	–	·	·	·
O=C(c1cccc(F)c1)N1CC[C@@H]2[C@@H](CO)Nc3ccc(-c4cccc(F)c4)cc3[C@@H]21	·	98	·	·	·	·	–	–	–
O=C(c1ccc(Cl)cc1)N1CCCCC(Sc2nnc(-c3ccc4c(c3)OCO4)o2)C1=O (stereo unspecified)	–	–	–	·	74.2	–	·	·	·	PrP 5UTR single=78.4
Cc1nn(-c2ccccc2)c(Cl)c1/C=N/Nc1nc2ccccc2[nH]1	–	·	·	–	–	·	·	·	·
CCCN1CCN(C(=O)C2CCN(c3nnc(C)c4c(C)n(-c5ccc(C)cc5)nc34)CC2)CC1	–	41	–	–	–	–	–	–	–
SMILES	FadD28 FP inh	BioA inh-1	Mtb hypoxia rep	TcdB inh	PrP 5UTR inh	PriA SSB inh	BioA inh-2	HepG2 tox 2	NIH3T3 tox 5	others
Fc1ccc2[nH]c3c(NCCN4CCOCC4)ncnc3c2c1	–	54	–	·	–	–	–	?	?
CC(CNC(=O)CCCn1ncn2c(cc3occc32)c1=O)c1ccccc1 (stereo unspecified)	–	67	–	–	–	–	–	–	–
Cc1c(NC(=O)c2csc3c2CCCC3)c(=O)n(-c2ccccc2)n1C	·	–	–	–	–	–	·	·	·
CC(C)(C)NC(=O)NCCN1CCC(O)CC1	·	·	·	·	·	–	·	·	·
CC(=O)N1[C@@H]2c3ccc(-c4cccnc4)c(=O)n3C[C@@H]2[C@@H](CO)[C@@H]1C(=O)NCc1ccccc1Cl	·	85	·	–	·	·	–	–	–
COc1ccc(C(=O)Nc2ccccc2C(=O)O)cc1NC(=O)C(c1ccccc1)c1ccccc1	–	·	–	–	–	–	·	·	·
Nc1ncc(-n2cncn2)c(-c2ccccc2)n1	–	·	–	–	–	–	·	·	·
CCNC(=O)[C@H]1[C@H](CO)[C@H]2Cn3c(ccc(-c4ccccc4)c3=O)[C@H]2N1C(=O)Cc1cccnc1	·	40	·	–	·	·	–	–	–
COc1ccccc1-c1nnc2n1N=C(C)CS2	–	–	–	·	–	–	·	·	·
CC(Oc1ccc2c(-c3ccccc3)cc(=O)oc2c1)C(=O)NCc1ccccn1 (stereo unspecified)	–	42	·	–	–	–	–	–	–
CN1CCN(C(=O)c2ccc3c(=O)n(Cc4ccco4)c(=S)[nH]c3c2)CC1	–	–	–	·	–	–	·	·	·
O=c1c2ccccc2oc2cc(Br)ccc12	–	–	–	–	–	–	·	·	·
N#C[C@@H]1[C@H](c2ccccc2)[C@@H](CO)N1C(=O)c1ccccc1F	·	–	·	–	·	·	·	·	·
Cn1c(=O)c2[nH]c(N=Nc3ccc(N)cc3N)nc2n(C)c1=O	–	·	–	–	71	–	·	·	·	PrP 5UTR single=–
Cc1cc(C(=O)Nc2nc(C(=O)NCCSc3nncn3C)co2)no1	·	·	·	·	·	–	·	·	·
CC1=NN(c2ccc([N+](=O)[O-])cc2)C(=O)/C1=C\N(C)C	–	·	–	–	–	–	·	·	·
Cc1ccc(C=NNc2nc(C)cc(C)n2)cc1	·	·	–	·	·	·	·	·	·
COc1ccc(C(=O)OCC(=O)Nc2nnc(-c3ccccc3)o2)cc1	–	–	–	–	–	–	·	·	·
CCC(CO)[n+]1c(C)cc(/C=C2\Sc3ccccc3N2Cc2ccccc2)cc1C (stereo unspecified)	–	53	·	22	–	·	–	–	–
COc1ccc(CN(C)C[C@@H]2OCCCC[C@H](C)Oc3ccc(NS(=O)(=O)c4ccccc4)cc3C(=O)N([C@@H](C)CO)C[C@H]2C)cc1	·	–	·	–	·	·	·	·	·
C[C@]12CCC(O)CC1CCC1C2CC(O)[C@]2(C)C(C3=CC(=O)OC3)CC[C@]12O (stereo partly specified)	·	·	–	·	·	·	·	·	·
CC(=O)c1ccc(N2CCN(C(=O)Cc3ccccc3)CC2)c(F)c1	–	55	–	–	–	–	–	–	–
C/C=C/c1ccc2c(c1)O[C@@H](CN(C)C(=O)Nc1ccc(OC)cc1)[C@@H](C)CN([C@@H](C)CO)S2(=O)=O	·	41	·	–	·	·	–	–	–
Cc1ccc(S(=O)(=O)Nc2ccc3c(c2)C(=O)N([C@@H](C)CO)C[C@@H](C)[C@H](CN(C)CC2CCCCC2)OCCCC[C@H](C)O3)cc1	·	–	·	–	·	·	·	·	·
COc1ccccc1-c1cc(C(F)(F)F)nc(S(=O)(=O)CCCC(=O)O)n1	–	60	–	·	–	–	–	–	–
